Among all 400,000 compounds or so, about 13,000 (3.2%) were called active. Another 18% or so got no clear call; they are omitted. The call rests on the fitted dose curve; in most records, active means well fitted cell-killing curve with a large enough effect; inconclusive means small, poorly fitted or top-dose-only effect, or effect the other way; inactive means flat fitted curve, though single readings scatter. Shown is part of a subset that was picked to be rich in actives. Where a call stands in place of a potency, no number is given.

Results on 66 molecules are retold here after PubChem BioAssay AID1347076 (National Center for Advancing Translational Sciences (NCATS), 2019).
Potency means the concentration at half of the fitted maximal effect.

A short description of the assay: qHTS assay for MDR1-selective chemotherapeutics: Primary screen using the drug-selected MDR subline cells KB-V1. Further: nearly all actives have a fitted effect of over 60% in size. The conditions noted are these: KB-V1 MDR cells viability, CellTiter-Glo, 72 h; series mostly up to 46.1 µM. Put shortly:
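Cells of the MDR subline KB-V1 are plated, dosed with compound at multiple concentrations, and incubated 72 h at 37 degrees C; CellTiter-Glo is then added and luminescence read after 10 min.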
(Quantitative high-throughput screening tests each substance at several concentrations.)
Regarding `CCOC1=C2[C@H]([C@H]3C(=O)N(c4ccccc4)C(=O)[C@H]3C1)[C@@H](c1ccccc1)N(S(=O)(=O)c1ccc(C)cc1)[C@H]2c1ccccc1`, the Potency result was “inactive”.

Turning to `NCCCCC(C(=O)O)N(C(=O)OCc1ccccc1)C(=O)OCc1ccccc1` (stereo unspecified), the Potency result is “inactive”.

Regarding `CC1(C)OC(=O)C2=C(CC(c3ccccc3)OC2CCc2ccccc2)O1` (stereo unspecified), the Potency result was “inactive”.

With `Cc1nn(-c2ccccc2)c(C)c1/C=C/C(=O)OC(C)C(N)=O` (stereo unspecified), the Potency is 23.1 µM (active).

In the case of `CN1CC(c2ccccc2)C2(COc3ccccc3C2=O)C12C(=O)Nc1ccccc12` (stereo unspecified), the Potency is 20.6 µM (active).

For the molecule `O=C(c1c(F)cccc1F)N1CCN(S(=O)(=O)c2ccc3c(c2)OCCO3)CC1`, the Potency result was “inactive”.

In the case of `CSc1ccc(S(=O)(=O)NCc2ccc(Cl)cc2)cc1`, the Potency was 23.1 µM (active).

On to `O=C(c1ccc(S(=O)(=O)N2CCOCC2)cc1)N1CCN(c2ccccc2)CC1`, for which the Potency is 16.4 µM (active).

As to `COCCNc1nc(NCc2ccc(NC(C)=O)cc2)c2sccc2n1`, the Potency entry was “inactive”.

Regarding `CCc1ccc(C2CC(=O)c3c([nH]c(C(=O)OCc4ccc(C)cc4)c3C)C2)cc1` (stereo unspecified), the Potency entry is “inactive”.

Take `O=C(CCC1CCCC1)N=C1SC2CS(=O)(=O)CC2N1Cc1ccccc1` (stereo unspecified): the Potency result was “inactive”.

`N#Cc1ccc[n+](CC(=O)c2ccc(O)c(O)c2)c1`: the Potency entry was “inactive”.

`Cc1cc(C)c2[nH]c(=O)c(CN(Cc3ccccc3)C(=S)NCCCN(C)C)cc2c1`: the Potency entry was “inactive”.

Consider `CC(OC(=O)c1ccc([N+](=O)[O-])cc1)C(=O)NCC1CCCCC1` (stereo unspecified), for which the Potency entry was “inactive”.

Regarding `O=C(NCc1ccccn1)[C@@H]1CCCN1C(=O)[C@@H]1CCCN1C(=O)c1ccccc1`, the Potency result is “inactive”.

On to `CCOc1ccccc1NC(=O)Cn1c(=O)n(Cc2ccccc2)c(=O)c2c(C)c(C(=O)N(C)C)sc21`, for which the Potency result is “inactive”.

Turning to `COc1ccc(S(=O)(=O)N2CCC(C(=O)NCCC(=O)Nc3ccccc3OC)CC2)cc1`, the Potency result is “inactive”.

Turning to `Cc1cccc(C(=O)NCC(=O)OCC(=O)N2CC3(C)CC2CC(C)(C)C3)c1` (stereo unspecified), the Potency result is “inactive”.

In the case of `NC(=O)C1CCN(C(=O)c2cccc(NC(=O)c3nsc4ccccc34)c2)CC1`, the Potency result is “inactive”.

Regarding `Cc1nc(C(F)(F)F)ccc1C(=O)N1CCC1(C)C(=O)NS(=O)(=O)c1ccc(F)cc1F` (stereo unspecified), the Potency entry is “inactive”.

Take `CCCNC(=O)C1(C)CCCN(C(=O)c2oc3ccccc3c2C)C1` (stereo unspecified): the Potency result was “inactive”.

As for `COc1ccc(F)cc1S(=O)(=O)NCC(c1ccc2c(c1)OCO2)N1CCN(C)CC1` (stereo unspecified), the Potency entry was “inactive”.

For `Nc1nc2cc(Cl)ccc2n1N`, the Potency entry was “inactive”.

As for `CCCCN(C(C)=O)c1ccc2c(c1)C1CC2CCN1Cc1ccccc1` (stereo unspecified), the Potency entry is “inactive”.

Regarding `O=C1CC2(CCCCC2)Oc2ccc(OCC(=O)N3CCOCC3)cc21`, the Potency was 11.6 µM (active).

`CC(=O)/C(=N\Nc1ccc(Cl)cc1Cl)Sc1cccc2cccnc12`: the Potency was 18.4 µM (active).

On to `CCOc1ccc(-c2nonc2NC(=O)c2oc3ccc(C)cc3c2C)cc1OCC`, for which the Potency result was “inactive”.

Consider `N#CC1(Nc2ccc3c4c(cccc24)CC3)CCCCC1`, for which the Potency entry is “inactive”.

As to `CC1=C(C(=O)OCC(C)C)C(c2ccc(OCc3ccccc3)cc2)N2C(=O)CCSC2=N1` (stereo unspecified), the Potency result was “inactive”.

Regarding `CC(C)c1ccc(S(=O)(=O)Nc2ccc(O)c(Sc3nc4ccccc4s3)c2)cc1`, the Potency is 16.4 µM (active).

Take `O=C(NC(C(=O)NCCN1CCOCC1)C12CC3CC(CC(C3)C1)C2)C1CCCCC1` (stereo unspecified): the Potency is 14.6 µM (active).

Turning to `COC(=O)c1cc(Oc2ccc(S(=O)(=O)N3CCOCC3)cc2[N+](=O)[O-])cc(C(=O)OC)c1`, the Potency result was “inactive”.

For `NC(=O)Nc1ccc(/C=C/c2ccnc3ccccc23)cc1`, the Potency entry was “inactive”.

`COc1ccc(-c2nc3ccc(Br)cn3c2Cc2ccc(C)cc2)cc1OC`: the Potency result is “inactive”.

Consider `O=C(NCc1ccccc1Cl)C1=Cc2cc(Br)ccc2OC1`, for which the Potency entry was “inactive”.

Regarding `CCN(c1ccc2c(c1)OCO2)S(=O)(=O)c1cc(Br)cc2c1N(C(=O)C1CC1)CC2`, the Potency was 5.17 µM (active).

As to `COc1ccc(/C=C/C(=O)c2cc(Br)ccc(=O)c2O)cc1`, the Potency is 14.6 µM (active).

For the molecule `COc1ccc(COC[C@H](CC(C)C)N2CCN(C(=O)c3cccc(C(F)(F)F)c3)CCC2=O)cc1`, the Potency entry is “inactive”.

Regarding `O=C(CSc1ccc(Cl)cc1)NC1CC1`, the Potency entry was “inactive”.

For `O=C(NCCCN1CCOCC1)C1CCCN(S(=O)(=O)N2CCCCC2)C1` (stereo unspecified), the Potency entry was “inactive”.

Regarding `CC(=O)Nc1ccc2nc(SCCOc3cc(C)cc(C)c3)sc2c1`, the Potency result is “inactive”.

Turning to `Cn1c(CCN2CCCCCC2)nc2cc(NC(=O)Nc3ccccc3)ccc21`, the Potency entry was “inactive”.

`O=C(CNCc1ccc(F)cc1)Nc1ccccc1-c1ccccc1`: the Potency is 13 µM (active).

With `C[C@H]1CN([C@@H](C)CO)C(=O)c2cc(C3=CCCCC3)cnc2O[C@@H]1CN(C)C(=O)Cc1ccccc1`, the Potency entry was “inactive”.

Consider `CCOC(=O)CSc1nnc(CNc2ccc(F)cc2)o1`, for which the Potency result was “inactive”.

`COc1cccc(CN2CCC(C(=O)NC(c3ccc4c(c3)OCO4)c3ccccn3)CC2)c1` (stereo unspecified): the Potency result was “inactive”.

`N#CC1=C(SCc2ccc(C#N)cc2)N=C(N)C(c2nc(-c3ccccc3)cs2)C12CCCCC2` (stereo unspecified): the Potency result was “inactive”.

Consider `Cn1cccc1Cc1nnc(SCC(=O)NCCc2ccccc2)n1-c1ccc(F)cc1`, for which the Potency entry was “inactive”.

Regarding `CCN(CC)C(=O)C1=C(C)N(Cc2ccc(OC)cc2)C(=O)C(CC(=O)NCCCCc2ccccc2)C1` (stereo unspecified), the Potency entry was “inactive”.

Turning to `COc1ccc(CN2CCC(C)(Oc3cccc(F)c3)C2)c2ccccc12` (stereo unspecified), the Potency entry is “inactive”.

As to `COc1ccc(C(=O)C(C)OC(=O)c2cccc(S(=O)(=O)Nc3c(C)n(C)n(-c4ccccc4)c3=O)c2)cc1` (stereo unspecified), the Potency result was “inactive”.

As for `O=C(NC1CCCCC1)C(c1cc2ccccc2o1)n1c(=O)c(-c2ccco2)nc2ccccc21` (stereo unspecified), the Potency entry was “inactive”.

As to `CC(=O)Nc1cc(-c2ccc(N3CCN(C)CC3)cc2)cn2c(-c3cccc(C(=O)N(C)C)c3)cnc12`, the Potency result was “inactive”.

For `COCCn1c(C)cc(C(=O)CSc2ncnc3sc4c(c23)CCC4)c1C`, the Potency result is “inactive”.

Turning to `CN(c1ccccc1)S(=O)(=O)c1cc(C(=O)OCC(=O)N2CCN(C(=O)c3ccco3)CC2)ccc1Cl`, the Potency entry is “inactive”.

For the molecule `COCCn1c(C)cc(C2=NNC(=Nc3ccc(F)cc3)SC2)c1C`, the Potency was 10.3 µM (active).

`Cc1cc(C)nc(NS(=O)(=O)c2ccc(NC(=O)c3cc(=O)c4ccc(C)c(C)c4o3)cc2)n1`: the Potency entry was “inactive”.

In the case of `O=C(N[C@H]1CC[C@H](CC(=O)N2CCCCC2)O[C@@H]1CO)c1cccc(F)c1`, the Potency result was “inactive”.

`CCOc1ccc(CCN2C(=S)N([C@@H](CC(C)C)CN3CCC[C@@H]3CN3C(=S)NC[C@@H]3Cc3ccc(O)cc3)C[C@@H]2CC(C)C)cc1`: the Potency entry is “inactive”.

`COc1ccc(OC)c(NC(=O)CN(C)CCOc2ccc(Br)cc2)c1`: the Potency result is “inactive”.

As for `O=C(CSc1ccc(-c2ccco2)nn1)NCc1ccc2c(c1)OCO2`, the Potency entry was “inactive”.

On to `Cc1ccnc(SCCn2c(N(C)Cc3ccccc3)nc3c2c(=O)n(C)c(=O)n3C)n1`, for which the Potency entry was “inactive”.

On to `COc1ccnc2c1c(=O)n(Cc1cccc(F)c1)c(=O)n2C`, for which the Potency result was “inactive”.

With `O=C(NCCc1csc(-c2ccccc2)n1)c1ccccc1F`, the Potency is 20.6 µM (active).

Regarding `COCCNc1nc(-n2nc(C)cc2C)nc2sc3c(c12)CCCC3`, the Potency was 9.2 µM (active).

For the molecule `CC1(C(=O)NS(=O)(=O)c2cccc(F)c2)CCN1C(=O)Cc1ccc(Cl)cc1Cl` (stereo unspecified), the Potency result is “inactive”.
